Source: PubChem BioAssay (EPA / NIEHS)
Inconclusive results are not listed. Active and inactive are the calls of the source. How the source made its calls: active means hit-call score of the fitted dose curve at least 0.9, where 1 is the maximum; inconclusive means response in the unintended direction; inactive means score below 0.9.

How the values were obtained:
[1] = biological target: Sodium channel protein type 1 subunit alpha (Rattus norvegicus) (UniProt P04774); test: NVS_IC_rNaCh_site2: NovaScreen (NVS) Ion Channel Assay for rat Sodium Channel, Site 2 (NaCh) (AID 2283322);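 further: hit means loss of radioligand binding signal relative to DMSO so AC50 marks displacement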
In short: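 Initial duplicate single-point testing at 25 uM, followed by concentration-response runs for actives. Binding of radioligand to rat forebrain membranes quantified after 1 h via filter-based radiodetection.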

[2] = biological target: human Peripheral-type Benzodiazepine Receptor (PBR), TSPO (gene 706) (UniProt P30536); test: NVS_MP_hPBR: NovaScreen (NVS) Membrane Protein Assay for human Peripheral-type Benzodiazepine Receptor (PBR) (AID 2283331);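 further: hits reduce radioligand binding relative to DMSO baseline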
human Peripheral-type Benzodiazepine Receptor (PBR), TSPO (gene 706), sequence (P30536 whole entry, looked up): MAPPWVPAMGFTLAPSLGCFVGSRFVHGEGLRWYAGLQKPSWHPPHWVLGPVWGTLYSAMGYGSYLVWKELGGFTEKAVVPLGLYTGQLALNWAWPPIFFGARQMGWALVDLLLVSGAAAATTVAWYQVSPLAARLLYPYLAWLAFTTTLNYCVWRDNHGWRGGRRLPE
In short: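 Using human colon-derived membranes, this one-endpoint binding test reads radioligand loss by scintillation after 1 h. Screening started at 25 uM in duplicate, with positive and negative controls on every plate, and actives moved to dose series.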

[3] = NVS_IC_rCaBTZCHL: NovaScreen (NVS) Ion Channel Assay for Calcium Channel, Type L, Benzothiazepine Site (CaBTZCHL) (AID 2283337)
In short: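 Rat cortical membrane preparation, cell-free. Radioligand displaced by test chemical; 1.5 h incubation; filtration, scintillation count. DMSO = negative control/baseline. Primary: duplicate, 25 uM; secondary: concentration series.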

[4] = biological target: rat Peripheral-type Benzodiazepine Receptor (PBR), Tspo (gene 24230) (UniProt P16257); test: NVS_MP_rPBR: NovaScreen (NVS) Membrane Protein Assay for rat Peripheral-type Benzodiazepine Receptor (PBR) (AID 2283335)
rat Peripheral-type Benzodiazepine Receptor (PBR), Tspo (gene 24230), sequence (P16257 whole entry, looked up): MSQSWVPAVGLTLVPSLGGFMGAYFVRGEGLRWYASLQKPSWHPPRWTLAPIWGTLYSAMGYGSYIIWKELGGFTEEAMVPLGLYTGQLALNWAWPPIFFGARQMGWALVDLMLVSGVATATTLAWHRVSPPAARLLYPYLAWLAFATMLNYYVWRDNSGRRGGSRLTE
In short: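 Single-concentration duplicate screening at 25 uM preceded concentration-series retesting of actives. Binding of a specific radioligand to rat kidney membrane PBR was read by filtration radiodetection after 1 h, with plate-wise positive and negative controls.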

[5] = biological target: chimpanzee Androgen Receptor (AR), AR (gene 747460) (UniProt O97775); test: NVS_NR_cAR: NovaScreen (NVS) Nuclear Receptor Binding Assay for chimpanzee Androgen Receptor (AR) (AID 2283346);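 further: radioligand displacement from AR measured by scintillation counting in a cell-free assay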
chimpanzee Androgen Receptor (AR), AR (gene 747460), sequence (O97775 whole entry, looked up): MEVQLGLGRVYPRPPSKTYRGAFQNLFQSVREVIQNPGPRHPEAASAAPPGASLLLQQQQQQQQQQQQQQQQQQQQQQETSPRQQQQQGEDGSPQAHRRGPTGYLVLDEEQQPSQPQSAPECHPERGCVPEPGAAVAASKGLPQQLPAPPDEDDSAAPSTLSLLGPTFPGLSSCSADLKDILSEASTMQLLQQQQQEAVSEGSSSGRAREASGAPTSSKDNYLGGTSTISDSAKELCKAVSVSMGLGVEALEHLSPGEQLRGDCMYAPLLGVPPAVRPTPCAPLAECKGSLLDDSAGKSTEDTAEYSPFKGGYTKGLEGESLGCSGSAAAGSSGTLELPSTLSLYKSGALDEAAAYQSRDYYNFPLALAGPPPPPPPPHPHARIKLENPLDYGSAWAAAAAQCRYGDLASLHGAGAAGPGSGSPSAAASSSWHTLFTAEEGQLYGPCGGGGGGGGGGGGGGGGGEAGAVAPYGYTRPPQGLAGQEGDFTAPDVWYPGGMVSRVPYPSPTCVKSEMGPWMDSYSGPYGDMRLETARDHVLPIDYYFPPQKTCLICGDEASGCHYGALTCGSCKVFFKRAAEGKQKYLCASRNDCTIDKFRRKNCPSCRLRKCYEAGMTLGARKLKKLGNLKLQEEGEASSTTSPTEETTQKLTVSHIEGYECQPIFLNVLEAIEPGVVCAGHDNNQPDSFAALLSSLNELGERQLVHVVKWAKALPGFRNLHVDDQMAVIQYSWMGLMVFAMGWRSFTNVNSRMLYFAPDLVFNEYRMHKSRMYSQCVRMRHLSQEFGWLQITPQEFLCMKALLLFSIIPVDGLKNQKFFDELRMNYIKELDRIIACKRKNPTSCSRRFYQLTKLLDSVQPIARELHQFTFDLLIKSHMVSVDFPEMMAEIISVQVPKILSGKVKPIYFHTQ
In short: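 Cell-free radioligand displacement using receptor protein extracted from Sf9/Sf21 cells; bound radioligand measured by scintillation counting 72 hours after chemical dosing. Loss of signal versus DMSO baseline indicates binding; primary screen single-concentration in duplicate at 25 uM, actives followed in concentration series.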

[6] = biological target: Estrogen receptor beta (Homo sapiens) (UniProt Q92731); test: OT_ER_ERbERb_0480: Odyssey Thera (OT) 8-hour HEK293T Protein-Complementation Assay for Estrogen Receptor-beta/-beta Homodimer (AID 2283357);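 further: active means signal gain over DMSO baseline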
Estrogen receptor beta (Homo sapiens), sequence (Q92731 whole entry, looked up, the tested form may be a part): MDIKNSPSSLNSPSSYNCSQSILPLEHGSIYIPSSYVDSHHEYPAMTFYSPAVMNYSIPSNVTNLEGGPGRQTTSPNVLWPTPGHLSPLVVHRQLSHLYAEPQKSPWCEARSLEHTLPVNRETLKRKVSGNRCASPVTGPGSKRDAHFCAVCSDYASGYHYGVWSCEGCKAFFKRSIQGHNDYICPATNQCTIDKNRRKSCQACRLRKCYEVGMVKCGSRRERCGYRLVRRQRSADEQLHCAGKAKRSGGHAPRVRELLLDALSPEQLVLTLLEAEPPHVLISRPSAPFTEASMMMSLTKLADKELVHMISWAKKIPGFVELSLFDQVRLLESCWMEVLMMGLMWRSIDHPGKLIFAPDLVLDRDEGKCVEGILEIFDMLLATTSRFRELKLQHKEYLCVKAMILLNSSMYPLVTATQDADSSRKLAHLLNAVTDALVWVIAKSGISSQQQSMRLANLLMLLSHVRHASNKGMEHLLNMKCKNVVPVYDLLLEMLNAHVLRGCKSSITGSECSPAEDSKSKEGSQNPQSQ
In short: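 Fluorescence gain from complemented reporter fragments on ER-beta LBD homodimer in HEK293T was quantified against DMSO controls after 8 h treatment, fixation in 4% formaldehyde and Draq5 staining.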

[7] = biological target: Estrogen receptor (Homo sapiens) (UniProt P03372); test: OT_ER_ERaERa_1440: Odyssey Thera (OT) 24-hour HEK293T Protein-Complementation Assay for Estrogen Receptor-alpha/-alpha Homodimer (AID 2283349);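 further: hits raise fluorescence above DMSO for agonists and antagonists alike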
Estrogen receptor (Homo sapiens), sequence (P03372 whole entry, looked up, the tested form may be a part): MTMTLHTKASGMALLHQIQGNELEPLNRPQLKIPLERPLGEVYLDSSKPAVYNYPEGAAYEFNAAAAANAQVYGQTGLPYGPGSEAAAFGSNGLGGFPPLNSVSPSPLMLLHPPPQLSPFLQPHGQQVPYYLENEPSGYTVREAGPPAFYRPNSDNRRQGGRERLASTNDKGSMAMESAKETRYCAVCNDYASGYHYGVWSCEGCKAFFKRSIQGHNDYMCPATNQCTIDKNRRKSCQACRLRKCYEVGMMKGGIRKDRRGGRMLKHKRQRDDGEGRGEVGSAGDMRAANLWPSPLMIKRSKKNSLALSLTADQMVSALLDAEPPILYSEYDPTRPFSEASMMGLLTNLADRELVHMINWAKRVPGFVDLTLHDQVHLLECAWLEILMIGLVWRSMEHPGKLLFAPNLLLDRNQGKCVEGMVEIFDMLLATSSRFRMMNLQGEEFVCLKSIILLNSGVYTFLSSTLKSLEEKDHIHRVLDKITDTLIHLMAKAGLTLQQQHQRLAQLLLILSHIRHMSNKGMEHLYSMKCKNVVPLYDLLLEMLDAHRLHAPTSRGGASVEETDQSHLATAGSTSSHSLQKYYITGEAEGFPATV
In short: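 Stably transfected HEK293T; ERα LBD homodimer PCA. 24 h dosing, fluorescence intensity read, gain-of-signal vs DMSO.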

[8] = biological target: Estrogen receptor (Homo sapiens) (UniProt P03372); test: OT_ER_ERaERa_0480: Odyssey Thera (OT) 8-hour HEK293T Protein-Complementation Assay for Estrogen Receptor-alpha/-alpha Homodimer (AID 2283351);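 further: rise in fluorescence from reassembled reporter fragments on ERα LBD homodimer in nucleus or whole cell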
In short: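 Read-out: fluorescence intensity rise relative to DMSO, nuclear for agonists, nuclear plus cytoplasmic for antagonists. Construct is the ERα LBD (aa 310-547) homodimer fragment-complementation pair, stably expressed in HEK293T; exposure 8 h.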

[9] = biological target: T1, Estrogen receptor (Homo sapiens) + Estrogen receptor beta (Homo sapiens) (UniProt P03372+Q92731); test: OT_ER_ERaERb_0480: Odyssey Thera (OT) 8-hour HEK293T Protein-Complementation Assay for Estrogen Receptor-alpha/-beta Heterodimer (AID 2283352)
T1 sequence (P03372 whole entry, looked up, the tested form may be a part): as above
T1 sequence (Q92731 whole entry, looked up, the tested form may be a part): as the sequence (Q92731 whole entry, looked up, the tested form may be a part) above
In short: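 HEK293T protein-fragment complementation assay of ER-alpha/ER-beta LBD heterodimerisation, read 8 h after dosing. Mean nuclear/cytoplasmic fluorescence intensity measured by laser scanning cytometry; gain of signal fitted relative to DMSO.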

[10] = biological target: T1, Estrogen receptor (Homo sapiens) + Estrogen receptor beta (Homo sapiens); test: OT_ER_ERaERb_1440: Odyssey Thera (OT) 24-hour HEK293T Protein-Complementation Assay for Estrogen Receptor-alpha/-beta Homodimer (AID 2283356);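 further: heteromer of ER alpha and ER beta binding domains; hits raise reporter fluorescence and both agonists and antagonists give an increase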
In short: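 HEK293T stably expressing a PCA of ER alpha LBD (aa 310-547) and ER beta LBD (aa 263-489). After 24 h compound exposure, mean fluorescence intensity in nucleus (agonists) or nucleus and cytoplasm (antagonists) measured by laser scanning cytometry versus vehicle.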

[11] = biological target: human Peroxisome Proliferator-activated Receptor alpha (PPARa), PPARA (gene 5465) (UniProt Q07869); test: NVS_NR_hPPARa: NovaScreen (NVS) Nuclear Receptor Binding Assay for human Peroxisome Proliferator-activated Receptor alpha (PPARa) (AID 2283359);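 further: activity means loss of TR-FRET signal versus DMSO baseline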
human Peroxisome Proliferator-activated Receptor alpha (PPARa), PPARA (gene 5465), sequence (Q07869 whole entry, looked up): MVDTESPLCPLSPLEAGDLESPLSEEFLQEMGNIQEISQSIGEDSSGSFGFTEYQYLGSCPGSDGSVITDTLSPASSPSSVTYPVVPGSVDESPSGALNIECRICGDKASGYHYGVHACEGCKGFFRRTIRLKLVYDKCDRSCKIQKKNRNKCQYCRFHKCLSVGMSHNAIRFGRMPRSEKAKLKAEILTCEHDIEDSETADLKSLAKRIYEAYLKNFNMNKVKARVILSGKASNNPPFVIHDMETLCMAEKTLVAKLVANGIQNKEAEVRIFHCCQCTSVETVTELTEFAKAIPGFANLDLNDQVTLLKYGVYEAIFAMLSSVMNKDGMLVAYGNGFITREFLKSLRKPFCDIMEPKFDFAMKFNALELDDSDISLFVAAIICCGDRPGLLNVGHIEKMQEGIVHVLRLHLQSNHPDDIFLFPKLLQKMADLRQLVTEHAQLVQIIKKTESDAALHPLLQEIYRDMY
In short: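 One-hour incubation, cell-free extracted protein, TR-FRET binding readout; signal loss vs DMSO scored. Screen: 25 uM duplicates, confirmatory dose series for actives.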

[12] = biological target: Retinoic acid receptor alpha (Homo sapiens) (UniProt P10276); test: NVS_NR_hRARa_Agonist: NovaScreen (NVS) Nuclear Receptor Binding Assay for human Retinoic Acid Alpha Receptor Agonism (RAR) (AID 2283361)
Retinoic acid receptor alpha (Homo sapiens), sequence (P10276 whole entry, looked up): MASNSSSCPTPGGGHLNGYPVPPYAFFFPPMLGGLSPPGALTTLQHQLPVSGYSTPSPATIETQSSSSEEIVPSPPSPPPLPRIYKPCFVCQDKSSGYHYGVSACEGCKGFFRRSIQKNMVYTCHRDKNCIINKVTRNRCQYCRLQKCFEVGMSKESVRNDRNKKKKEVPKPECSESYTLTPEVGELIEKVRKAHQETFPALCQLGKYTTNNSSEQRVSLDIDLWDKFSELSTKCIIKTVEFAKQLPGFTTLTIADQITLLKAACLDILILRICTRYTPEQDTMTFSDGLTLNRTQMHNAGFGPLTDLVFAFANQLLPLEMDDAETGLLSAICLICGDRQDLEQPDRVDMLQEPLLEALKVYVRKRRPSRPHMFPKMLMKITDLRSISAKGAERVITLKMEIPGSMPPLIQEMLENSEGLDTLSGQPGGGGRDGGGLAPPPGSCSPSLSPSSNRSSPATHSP
In short: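 Compounds screened at 25 uM, duplicate, then in concentration series if active. Detection: TR-FRET gain of signal versus DMSO after 2 h with cell-free extracted RARα.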

PGR (gene 5241) = PGR (gene 5241) (UniProt P06401); test: NVS_NR_hPR: NovaScreen (NVS) Nuclear Receptor Binding Assay for human Progestron Receptor (PR) (AID 2283360)
PGR (gene 5241), sequence (P06401 whole entry, looked up): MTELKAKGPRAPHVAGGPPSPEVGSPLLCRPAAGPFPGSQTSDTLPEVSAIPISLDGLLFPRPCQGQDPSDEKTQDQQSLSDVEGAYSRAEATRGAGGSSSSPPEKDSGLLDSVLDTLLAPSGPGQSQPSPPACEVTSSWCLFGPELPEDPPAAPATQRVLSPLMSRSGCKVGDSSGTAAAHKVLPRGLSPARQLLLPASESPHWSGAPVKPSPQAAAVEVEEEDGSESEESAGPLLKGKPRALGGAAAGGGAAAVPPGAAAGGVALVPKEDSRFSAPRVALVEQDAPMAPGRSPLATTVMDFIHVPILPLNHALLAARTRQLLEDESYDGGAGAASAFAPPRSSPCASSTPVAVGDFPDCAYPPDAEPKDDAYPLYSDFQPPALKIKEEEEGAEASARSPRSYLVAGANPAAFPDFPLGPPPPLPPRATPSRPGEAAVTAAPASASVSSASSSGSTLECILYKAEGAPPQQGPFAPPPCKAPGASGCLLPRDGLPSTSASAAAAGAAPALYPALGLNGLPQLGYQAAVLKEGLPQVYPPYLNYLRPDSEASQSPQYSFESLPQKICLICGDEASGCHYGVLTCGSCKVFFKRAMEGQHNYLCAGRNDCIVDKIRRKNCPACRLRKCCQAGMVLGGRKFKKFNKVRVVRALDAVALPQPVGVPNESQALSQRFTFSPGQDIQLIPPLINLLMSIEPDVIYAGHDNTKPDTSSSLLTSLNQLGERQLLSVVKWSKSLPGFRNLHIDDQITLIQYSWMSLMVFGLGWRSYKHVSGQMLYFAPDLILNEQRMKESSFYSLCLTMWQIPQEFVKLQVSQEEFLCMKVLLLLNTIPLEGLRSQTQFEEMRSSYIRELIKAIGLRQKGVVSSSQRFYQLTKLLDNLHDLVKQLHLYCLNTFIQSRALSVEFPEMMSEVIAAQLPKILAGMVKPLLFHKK
In short: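 T47D lysate; tritiated or iodinated radioligand; scintillation count at 18 h. DMSO = negative control/baseline. Primary: 25 uM, duplicate. Secondary: concentration series for actives.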

[13] = biological target: Estrogen receptor (Homo sapiens) (UniProt P03372); test: NVS_NR_hER: NovaScreen (NVS) Nuclear Receptor Binding Assay for human Estrogen Receptor (ER) (AID 2283348)
In short: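 Radiodetection of ligand displacement in a lysate-based, cell-free format using MCF7 extracts, read at 18 hours. Duplicate 25 uM primary testing, then concentration series for actives.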

[14] = biological target: human Androgen Receptor (AR), AR (gene 367) (UniProt P10275); test: NVS_NR_hAR: NovaScreen (NVS) Nuclear Receptor Binding Assay for human Androgen Receptor (AR) (AID 2283332)
In short: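 Actives from a duplicate 25 uM single-point screen went on to concentration series. Read-out after 20 h was scintillation counting of displaced radioligand in LnCAP extract, with DMSO as baseline.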

[15] = biological target: rat Mineralocorticoid Receptor (MR), Nr3c2 (gene 25672) (UniProt P22199); test: NVS_NR_rMR: NovaScreen (NVS) Nuclear Receptor Binding Assay for rat Mineralocorticoid Receptor (MR) (AID 2283355)
In short: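 Single-concentration duplicate screen (25 uM) of radioligand binding in adrenalectomized rat brain supernatant; scintillation detection 24 h after dosing. Positive and negative controls ran on each plate, and confirmed actives went to concentration-response.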

[16] = biological target: Retinoic acid receptor alpha (Homo sapiens) (UniProt P10276); test: NVS_NR_hRAR_Antagonist: NovaScreen (NVS) Nuclear Receptor Binding Assay for human Retinoic Acid Alpha Receptor Antagonism (RAR) (AID 2283358)
In short: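 Chemicals were first tested in duplicate at 25 uM, then actives in concentration series, in a cell-free TR-FRET antagonist binding format. Measurements were taken 2 hours after dosing and loss of signal was evaluated against DMSO controls.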

CC(C)(C)CC(C)(C)c1ccc(OCCOCC[N+](C)(C)Cc2ccccc2)cc1
outcome [1]: inactive
outcome [2]: inactive
AC50 [3]: 2.81 µM (active)

COc1ccc(N=Nc2cc(C)c(N=Nc3ccc(S(=O)(=O)O)cc3)cc2OC)cc1
AC50 [2]: 2.05 µM (active)
AC50 [4]: 0.0418 µM (active)
AC50 [5]: 25 µM (active)
outcome [6]: inactive

CN(C)C(=O)Nc1ccc(Oc2ccc(Cl)cc2)cc1
AC50 [2]: 2.91 µM (active)
AC50 [4]: 5.74 µM (active)

Cc1cc(CCC(=O)OCCOCCOCCOC(=O)CCc2cc(C)c(O)c(C(C)(C)C)c2)cc(C(C)(C)C)c1O
AC50 [2]: 0.721 µM (active)

O=C(Nc1ccc2c(O)c(N=Nc3ccc(N=Nc4ccc(S(=O)(=O)O)cc4)cc3)c(S(=O)(=O)O)cc2c1)c1ccccc1
AC50 [5]: 40.6 µM (active)
outcome [7]: inactive
outcome [8]: inactive
outcome [9]: inactive
outcome [10]: inactive
outcome [6]: inactive

Nc1ccc2cc(S(=O)(=O)O)cc(O)c2c1N=Nc1ccccc1C(F)(F)F
AC50 [2]: 1.16 µM (active)
AC50 [4]: 5.02 µM (active)
outcome [6]: inactive
AC50 [11]: 0.155 µM (active)

CCCCC(CC)COC(=O)c1ccc(O)cc1 (stereo not drawn)
AC50 [2]: 2.71 µM (active)
AC50 [4]: 1.23 µM (active)
AC50 [6]: 0.91 µM (active)
outcome [11]: inactive
outcome [12]: inactive

CCCCOC(=O)CCCCCCCC(=O)OCCCC
outcome [3]: inactive
outcome [6]: inactive

CN(c1nccc(=O)[nH]1)C1CCN(c2nc3ccccc3n2Cc2ccc(F)cc2)CC1
outcome [1]: inactive
outcome [3]: inactive
outcome (PGR (gene 5241)): inactive

CN(C)C(=S)SC(=S)N(C)C
outcome [4]: inactive

COc1ccc(OC)c(N=Nc2c(O)ccc3ccccc23)c1
outcome [1]: inactive
AC50 [5]: 2.85 µM (active)

CCCCCCCCCCCCCCCC(=O)OC/C=C(C)/C=C/C=C(C)/C=C/C1=C(C)CCCC1(C)C
outcome [1]: inactive
AC50 [2]: 41.1 µM (active)
outcome [4]: inactive

CS(=O)(=O)OCCCCOS(C)(=O)=O
outcome [1]: inactive
outcome [2]: inactive
outcome [4]: inactive
AC50 [13]: 0.875 µM (active)
outcome [7]: inactive
outcome [8]: inactive

CCC1CCCCC1
outcome [1]: inactive

Oc1c(Cl)cc(Cl)c(Cl)c1Cc1c(O)c(Cl)cc(Cl)c1Cl
AC50 [14]: 24 µM (active)
AC50 [5]: 5 µM (active)
outcome [15]: inactive
outcome (PGR (gene 5241)): inactive

CC(C)CCCCCCc1ccc(OCCOCCO)cc1
AC50 [9]: 33.8 µM (active)
AC50 [10]: 36.5 µM (active)

CC(=O)CC(=O)Nc1ccccc1
outcome [15]: inactive

CCCCCCCCC=CCCCCCCCC1=NCCN1CCO
AC50 [16]: 25 µM (active)

CCCCCCCCc1ccc(S(=O)(=O)O)cc1
AC50 [16]: 16.8 µM (active)

CCCCCCCCCCCCCCN(CCO)CCO
outcome [16]: inactive
